The results in this text go back to PubChem BioAssay (Tox21).

Results filed as inconclusive are left out. A number with no mark means an inactive call. Active and inactive are the calls of the source. The call rests on the fitted dose curve.
On the % scale 0 is the no-effect control and ±100 the full control effect.

A short description of this test: qHTS assay to identify small molecule agonists or antagonists of the thyroid stimulating hormone receptor (TSHR) signaling pathway - wild type cell line counter screen (AID 1259384). The conditions noted are these: HEK293 wild type, cAMP HTRF counter-screen, hits give high values; series mostly up to 92.4 µM; cAMP activity change: at the top concentration. The text has this:
U.S. Tox21 Program National Center for Advancing Translational Sciences [NCATS] NIH Chemical Genomics Center [NCGC] U.S. Environmental Protection Agency [EPA] National Institutes of Environmental Health Sciences [NIEHS] National Toxicology Program [NTP] U.S. Food and Drug Administration [FDA] Tox21 Assay Overview: TSHR is the receptor for thyrotropin (thyroid stimulating hormone or TSH), a member of the glycoprotein hormone family. TSH is released by the anterior pituitary gland and is the main regulator of thyroid gland growth and development. Upon binding circulating thyrotropin, a G-protein signal cascade activates adenylyl cyclase and […] cAMP concentration is increased. cAMP is a key second messenger involved extensively in cellular signal transduction pathways associated with the majority of G-protein coupled receptors (GPCRs). The activation of these GPCRs by neurotransmitters, lipids, nucleotides, peptides and hormones results in the activation or the inhibition of plasma membrane-bound adenylate cyclase through heterotrimeric G-proteins. A cell-based TSHR-Hek293 assay can be used to identify TSHR agonists. To eliminate the false positive compounds identified from screening a cell-based TSHR-Hek293 cell line, cAMP assay in a wild type Hek293 cells was used as a counter screening.
Tox21 Assay Protocol Summary: Hek293 cells (wild type) were dispensed at 800 cells/4 uL/well in 1536-well white plates using a Multidrop dispenser. After the assay plates were incubated at a 37 C/5% CO2 incubator for 18 hrs, 23 nL of compounds dissolved in DMSO, positive controls or DMSO only was transferred to the assay plate by a pin tool, followed by 1 ul medium containing Ro20-1724. After 30 min of incubation at room temperature, 2.5 ul/well of cAMP-d2 and 2.5 ul/well of anti-cAMP-cryptate were added respectively into the assay plates using a Flying Reagent Dispenser. The plates were incubated at room temperature for 1 hr. The fluorescence intensity in the plates was measured using an Envision plate reader. Each test compound was measured at 15 concentrations and in triplicates.
In general terms: In qHTS, concentration-response curves come from the screen itself.
Consider `Cl[C@H]1OCCO[C@@H]1Cl`, for which the result was inactive. As for `C[C@]12CC[C@H](O)CC1=CC[C@@H]1[C@@H]2CC[C@]2(C)C(=O)CC[C@@H]12`, the result was inactive. On the same count and under the same terms, the entry for `Nc1ccc([As](=O)(O)O)cc1` is “inactive”. Turning to `CCOc1ccc(N)cc1`, the compound was classed as inactive. Take `CC(C)CCCCCCOC(=O)c1ccccc1C(=O)OCCCCCCC(C)C`: the call was inactive. `O=P1(NCCCl)OCCCN1CCCl` (stereo not given): the call was inactive. On to `Nc1cc(Cl)cc(Cl)c1`, for which the compound was called inactive. Consider `CCSC(=O)N1CCCCCC1`, for which the call was inactive. On the same count and under the same terms, as for `c1ccc2c(c1)CCCC2`, the entry is “inactive”; as for `CC(C)c1cccc(C(C)C)c1O`, “inactive”. Turning to `Oc1c(Br)cc(Br)cc1Br`, the outcome was inactive. The same measure, in the same setting: the entry for `O=C/C=C/c1ccccc1` is “inactive”; for `O=C(O)C1C(C(=O)O)C2(Cl)C(Cl)=C(Cl)C1(Cl)C2(Cl)Cl` (stereo not given) it is “inactive”. On the same count and under the same terms, the entry for `FC(F)(F)c1ccc(Cl)cc1` is “inactive”; for `COP(=S)(OC)SCN1C(=O)c2ccccc2C1=O` it is “inactive”. The same measure, in the same setting: as for `OCCCCO`, the entry is “inactive”; as for `CN(C)C(=O)Cl`, “inactive”. In the case of `C/C=C/c1ccc2c(c1)OCO2`, the outcome was inactive. For the compound `N#Cc1cccc(C#N)c1`, the call was inactive. Same read-out and setting: the entry for `CCOP(=S)(OCC)Oc1ccc([N+](=O)[O-])cc1` is “inactive”; for `CCOC(=O)CC(SP(=O)(OC)OC)C(=O)OCC` (stereo not given) it is “inactive”.

Regarding `Cc1cccc(N)c1C`, the call was inactive. The same measure, in the same setting: as for `Cc1ccc(O)c(C)c1`, the entry is “inactive”; as for `Nc1nc(N)nc(NC2CC2)n1`, “inactive”. Same read-out and setting: the entry for `C=CC(=O)OCCCCCC(C)C` is “inactive”; for `CN(C)C(=O)Nc1cccc(C(F)(F)F)c1` it is “inactive”. Consider `CNC(=O)Oc1cccc2ccccc12`, for which the compound was classed as inactive. Consider `CCCCC(CC)C(=O)Cl` (stereo not given), for which the result was inactive.

Regarding `CCOP(=S)(OCC)Oc1cc(C)nc(C(C)C)n1`, the call was inactive. As to `Cl/C=C/Cl`, the compound was classed as inactive. On to `COc1nc(NC(C)C)nc(NC(C)C)n1`, for which the compound was called inactive.

On to `CSc1nnc(C(C)(C)C)c(=O)n1N`, for which the call was inactive. Still for that read-out and setting: the entry for `COC(C)(C)CCCC(C)C/C=C/C(C)=C/C(=O)OC(C)C` (stereo not given) is “inactive”. Still for that read-out and setting: the entry for `C=C(C)C(=O)OCC(CC)CCCC` (stereo not given) is “inactive”. The same measure, in the same setting: as for `NNc1ccccc1`, the entry is “inactive”. As to `Cc1cc(O)ccc1Cl`, the compound was classed as inactive. Take `OC[C@@H](O)[C@H]1O[C@@H]2O[C@H](C(Cl)(Cl)Cl)O[C@@H]2[C@H]1O`: the compound was called inactive.

Turning to `C=CC#N`, the outcome was inactive.

For the compound `CC(=O)/C=C/c1ccccc1`, the result was inactive.

With `Nc1ccc(N)cc1`, the “cAMP activity change” value was -0.436% [at 42.5 µM].
